The source of these data is PubChem BioAssay (NCATS).

Records with an inconclusive call do not appear. Unmarked numbers belong to inactive results. Activity calls are given as the source filed them. The call rests on the fitted dose curve; in most records, active means well fitted curve in the direction sought with a large enough effect; inconclusive means small, poorly fitted or top-dose-only effect, or another doubt; inactive means no such curve, though single readings can be large; an effect the other way counts as inactive or inconclusive.

For experiment [1], the target named is Aldehyde dehydrogenase, mitochondrial (Homo sapiens) (UniProt P05091). The experiment in a line: qHTS for Inhibitors of the Aldehyde Dehydrogenase Family (ALDH2) Primary screen (AID 2061308).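 Further: plate controls were vehicle for no effect and reference inhibitor for full effect; nearly all actives have a fitted effect of over 55% in size.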 In general terms: In qHTS, concentration-response curves come from the screen itself.
In experiment [2] the target is Retinaldehyde dehydrogenase 3 (Homo sapiens) (UniProt P47895). As to the kind of experiment: qHTS for Inhibitors of the Aldehyde Dehydrogenase Family (ALDH1A3) Primary screen (AID 2061315).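 Further: plate controls were DMSO vehicle for no effect and reference inhibitor for full effect.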

As for `O=C(CSc1nc2ccccc2[nH]1)N1CCOCC1`, the Potency result in experiment [1] and in experiment [2] was “inactive” in each case.
`C[S+](=O)([O-])c1ccc(C(=O)OCC(=O)N2CCNC(=O)C2)cc1[N+](=O)[O-]`: the Potency result in experiment [1] and in experiment [2] was “inactive” each time.
For the molecule `CC(C)c1ccccc1-c1nc2c(c(NCc3ccc(-c4cccnc4)cc3)n1)CNC2`, the Potency entry in experiment [1] and in experiment [2] was “inactive” in each case.
Regarding `O=C(Nc1ccc(F)c(C(F)(F)F)c1)Nc1nnc(-c2ccncc2)o1`, the Potency result in experiment [1] and in experiment [2] was “inactive” each time.
As to `Cc1cc(N[S+](=O)([O-])c2ccc(NC(=O)Cc3ccc(Cl)nc3)cc2)no1`, the Potency entry in experiment [1] and in experiment [2] was “inactive” in each case.
Turning to `COC(=O)c1ccc(OC(C)=O)c2ncccc12`, the Potency entry in experiment [1] and in experiment [2] was “inactive” in each case.
As for `NCCCCC(=O)Nc1ccc(Cl)cc1C(=O)c1ccc[nH]1`, the Potency entry in experiment [1] and in experiment [2] was “inactive” throughout.
In the case of `CC(C)(C)OC(=O)N[C@@H](Cc1ccc(O[S+](=O)([O-])c2cccc3cnccc23)cc1)C(=O)Nc1ccc(-c2ccccc2)cc1`, the Potency result in experiment [1] and in experiment [2] was “inactive” each time.
On to `CC(=O)c1cccc(-c2ccc(-c3nc4ccccc4c(=O)[nH]3)o2)c1`, for which the Potency entry in experiment [1] and in experiment [2] was “inactive” in each case.
With `Cc1noc(C)c1-c1ccc2ncnc(NCc3cccc(-c4ccccc4)c3)c2c1`, the Potency entry in experiment [1] and in experiment [2] was “inactive” in each case.
In the case of `O=C(O)c1ccc(O)c2ncccc12`, the Potency entry in experiment [1] and in experiment [2] was “inactive” throughout.
On to `C[C@@H]1O[C@@H](O[C@H]2[C@H](OC(=O)[C@]34CCC(C)(C)C[C@H]3C3=CCC5[C@@]6(C)C[C@H](O)[C@H](O[C@@H]7O[C@H](CO)[C@@H](O[C@@H]8O[C@H](CO)[C@@H](O)[C@H](O)[C@H]8O)[C@H](O)[C@H]7O)[C@@](C)(CO)C6[C@H](O)C[C@@]5(C)[C@]3(C)C[C@H]4O)OC[C@H](O)[C@@H]2O)[C@H](O)[C@H](O)[C@H]1O[C@@H]1OC[C@@H](O)[C@H](O[C@@H]2OC[C@](O)(CO)[C@H]2O)[C@H]1O` (some centres not stated), for which the activity change, negative = inhibition is -1.66% [at 11.2 µM] in experiment [1] and -12.4% [at 11.2 µM] in experiment [2].
As for `COc1cccc(CCN2C(=O)c3ccccc3NC2c2ccc(OC)c(COc3c(C)cc(NC(C)=O)cc3C)c2)c1` (configuration not stated), the Potency entry in experiment [1] and in experiment [2] was “inactive” in each case.
As to `O=C(Nc1ccc(Cl)c(Cl)c1)Nc1nnc(-c2ccc(F)cc2)s1`, the Potency entry in experiment [1] and in experiment [2] was “inactive” throughout.
Consider `Cc1ccc(OCCn2c(CCNC(=O)c3cccc(F)c3)nc3ccccc32)cc1`, for which the Potency entry in experiment [1] and in experiment [2] was “inactive” each time.
For the molecule `CC(C)(O)C1Cc2c(ccc(C(=O)CCc3ccccc3)c2O)O1` (configuration not stated), the Potency result in experiment [1] and in experiment [2] was “inactive” throughout.
For `CNc1oc(-c2cccc3cnccc23)nc1C#N`, the Potency entry in experiment [1] and in experiment [2] was “inactive” in each case.
Take `Cc1sc(NC(=O)Cc2ccc3c(c2)OCO3)nc1-c1ccc2c(c1)CCN2C(=O)c1ccccc1F`: the Potency entry in experiment [1] and in experiment [2] was “inactive” in each case.
`CCc1ccccc1C(=O)N1CCc2cc(-c3nc(NC(=O)Cc4ccc5c(c4)OCO5)sc3C)ccc21`: the Potency entry in experiment [1] and in experiment [2] was “inactive” each time.
`Cc1ccccc1-c1nc(NCc2ccc(-c3cccnc3)cc2)c2ccccc2n1`: the Potency entry in experiment [1] and in experiment [2] was “inactive” throughout.
In the case of `COc1ccc(OC)c(C2=Nn3c(nnc3-c3ccccc3O)SC2)c1`, the Potency result in experiment [1] and in experiment [2] was “inactive” each time.
For the molecule `COc1ccc(NC(=O)CSc2nnc(-c3cccc(S(=O)(=O)N4CCCC4)c3)n2-c2ccccc2)cc1`, the Potency entry in experiment [1] and in experiment [2] was “inactive” each time.
In the case of `CCOC(=O)c1cnc2ccc(-c3cncc(NS(=O)(=O)c4ccccc4)c3)cn12`, the Potency result in experiment [1] and in experiment [2] was “inactive” in each case.
As for `NC(=O)c1ccc(Cc2c(-c3cccc(-c4ccccc4)c3)[nH]n(-c3nc(C(=O)O)cs3)c2=O)cc1`, the Potency result in experiment [1] and in experiment [2] was “inactive” each time.
In the case of `C#CCOc1cc(C2=Nn3c(nnc3-c3cccc(OCC(C)=O)c3)SC2)ccc1OC`, the Potency result in experiment [1] and in experiment [2] was “inactive” in each case.
`O=C(COC(=O)CNC(=O)C1CCCCC1)Nc1ccccc1Cl`: the Potency entry in experiment [1] and in experiment [2] was “inactive” in each case.
Turning to `O=C(Nc1cncnc1)c1cccs1`, the Potency result in experiment [1] and in experiment [2] was “inactive” in each case.
Regarding `Cc1cc(-c2nc(Nc3ccc(F)c(F)c3)c3ccccc3n2)cc(C)n1`, the Potency result in experiment [1] and in experiment [2] was “inactive” each time.
`N#Cc1nc(Nc2cc(F)cc(F)c2)nc(NC2CCCC2)n1`: the Potency entry in experiment [1] and in experiment [2] was “inactive” throughout.
Consider `O=C(Cc1ccc(Cl)c(Cl)c1)Nc1ccc([S+](=O)([O-])Nc2ccc3[nH]ccc3c2)cc1`, for which the Potency result in experiment [1] and in experiment [2] was “inactive” throughout.
`Cc1cc(C)n2ncc(C(=O)Nc3cc(Cl)cc(Cl)c3)c2n1`: the Potency entry in experiment [1] and in experiment [2] was “inactive” in each case.
Consider `Cc1cc2c(s1)c1cnn(Cc3c(F)cccc3Cl)c(=O)c1n2C`, for which the Potency result in experiment [1] and in experiment [2] was “inactive” each time.
Turning to `O=C(O)c1ccc2c(c1)C(=O)N([C@H](Cc1ccc3ccccc3c1)C(=O)O)C2=O`, the Potency entry in experiment [1] and in experiment [2] was “inactive” in each case.
Turning to `Cc1ccc(OC2=NS(=O)(=O)c3ccccc32)cc1`, the Potency result in experiment [1] and in experiment [2] was “inactive” each time.
Take `Cc1ccc(-c2cc(C(=O)Nc3ccncc3)c3ccccc3n2)cc1C`: the Potency entry in experiment [1] and in experiment [2] was “inactive” in each case.
As to `NCc1ccc(Nc2ncc(F)c(Nc3ccccc3)n2)cc1`, the Potency entry in experiment [1] and in experiment [2] was “inactive” each time.
Regarding `Clc1cccc(CSc2nc3ncc(Br)cc3[nH]2)c1`, the Potency result in experiment [1] and in experiment [2] was “inactive” each time.
`CC(C)(C)OC(=O)NCCOCCOCCOc1cccc(-n2ncc3c2CCCC3NC(=O)c2ccccn2)c1` (configuration not stated): the Potency result in experiment [1] and in experiment [2] was “inactive” each time.
With `CCCn1c(C)nc2c(NCc3ccccc3)nc(C)nc21`, the Potency entry in experiment [1] and in experiment [2] was “inactive” each time.
Turning to `O=C(Nc1nc(-c2ccccc2)cs1)c1ccncc1NS(=O)(=O)c1cccs1`, the Potency entry in experiment [1] and in experiment [2] was “inactive” throughout.
For the molecule `Cc1cc(N[S+](=O)([O-])c2ccc(NC(=O)Cc3nc4ccc(Cl)cc4[nH]3)cc2)no1`, the Potency entry in experiment [1] and in experiment [2] was “inactive” throughout.
